Results filed as inconclusive are left out. Calls of active or inactive are those of the source. The call rests on the fitted dose curve; in most records, active means well fitted curve in the direction sought with a large enough effect; inconclusive means small, poorly fitted or top-dose-only effect, or another doubt; inactive means no such curve, though single readings can be large; an effect the other way counts as inactive or inconclusive.
Key:
[1] = biological target: Glutathione peroxidase 1 (Homo sapiens) (UniProt P07203); test: Primary qHTS Assay for Inhibitors of Recombinant Selenoprotein Glutathione Peroxidase 1 (GPX1) (AID 1845191); details: recombinant GPX1, GR-coupled NADPH fluorescence, 15 min; series mostly up to 48.8 µM; further: nearly all actives have a fitted effect of over 65% in size
In short: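 NADPH consumption tracked by fluorescence at 340/450 nm between t=0 and t=15 min, room temperature. Final mix: 10 nM GPX1, 100 nM glutathione reductase, 1 mM GSH, 0.5 mM NADPH, 0.5 mM cumene hydroperoxide, 0.01% BSA; 30 min compound–enzyme preincubation.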

[2] = biological target: Phospholipid hydroperoxide glutathione peroxidase GPX4 (Homo sapiens) (UniProt P36969); test: Primary qHTS Assay for Inhibitors of Recombinant Selenoprotein Glutathione Peroxidase 4 (GPX4) (AID 1845192); details: recombinant GPX4, GR-coupled NADPH fluorescence, 15 min; series mostly up to 50 µM; further: nearly all actives have a fitted effect of over 65% in size
In short: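 NADPH consumption followed by fluorescence at 340/450 nm, t=0 and after 15 min at room temperature. Reaction started with cumene hydroperoxide (0.5 mM final) after 30 min compound–GPX4 preincubation; final 200 nM GPX4, 100 nM GR, 1 mM GSH, 0.5 mM NADPH.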

[3] = biological target: Luciferin 4-monooxygenase (Photinus pyralis) (UniProt P08659); test: Primary firefly luciferase (FLuc) qHTS assay for identification of artifact compounds. (AID 1845220); details: purified firefly luciferase, luminescence, 5 min; series mostly up to 54.1 µM; further: nearly all actives have a fitted effect of over 60% in size
In short: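 Cell-free, 1536-well qHTS. Buffer pH 7.6 with 0.01% Tween-20 and 0.05% BSA; 10 uM D-luciferin, 10 uM ATP; 10 nM P. pyralis luciferase; luminescence after 5 min.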

[4] = system: Nanoluciferase (engineered Oplophorus gracilirostris luciferase); test: Primary Nanoluciferase (NLuc) qHTS assay for identification of artifact compounds. (AID 1845222); details: NLuc-conditioned medium, Nano-Glo luminescence, 5 min; series mostly up to 54.1 µM
In short: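 Compounds are pinned into diluted (1:55) conditioned medium of NLuc-expressing S16 cells and held 15 min at room temperature protected from light. Nano-Glo substrate follows, and luminescence is read 5 min later.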

[5] = Primary redox qHTS assay for identification of artifact compounds. (AID 1845223); details: Amplex Red/HRP redox cycling with DTT, fluorescence; series mostly up to 53.8 µM
In short: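 Redox-cycling detection via DTT (250 uM final) oxidation coupled to Amplex Red (25 uM)/HRP (250 mU/mL) in HBSS. 15 min preincubation plus 30 min after DTT, room temperature. Ex/Em 525/598 nm; 4-parameter Hill fit against DMSO and 10 uM DA3003.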

Measured: Potency

Chain of Phospholipid hydroperoxide glutathione peroxidase GPX4 (Homo sapiens) (P36969 whole entry, looked up): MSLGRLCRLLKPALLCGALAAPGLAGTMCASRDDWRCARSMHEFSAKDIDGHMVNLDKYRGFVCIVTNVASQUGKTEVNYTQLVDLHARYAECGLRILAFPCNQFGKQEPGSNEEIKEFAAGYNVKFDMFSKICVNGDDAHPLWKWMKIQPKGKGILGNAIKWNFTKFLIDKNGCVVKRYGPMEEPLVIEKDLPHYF
Chain of Glutathione peroxidase 1 (Homo sapiens) (P07203 whole entry, looked up): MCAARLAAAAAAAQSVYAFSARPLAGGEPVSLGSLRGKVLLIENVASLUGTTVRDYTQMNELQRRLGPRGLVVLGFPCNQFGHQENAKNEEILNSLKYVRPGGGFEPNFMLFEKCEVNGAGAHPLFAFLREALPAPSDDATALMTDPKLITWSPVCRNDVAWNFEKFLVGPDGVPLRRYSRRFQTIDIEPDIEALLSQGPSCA

O=S(=O)(c1ccc(Cl)cc1)N1CCN(c2ccnc3cc(Cl)ccc23)CC1
inactive: [1] | [2] | [3] | [4] | [5]

CC1CCCC(O)CC(=O)c2c(O)cc(O)cc2CC(=O)O1 (stereo not given)
inactive: [1] | [2] | [3] | [4] | [5]

C[C@H]1CO[C@@H]2Cn3cc(C(=O)NCc4ccc(F)cc4F)c(=O)c(O)c3C(=O)N12
inactive: [1] | [2] | [3] | [4] | [5]

CC1(C(=O)Nc2ccc(F)nc2)CCCN1c1nc(Nc2cc(C3CC3)[nH]n2)c2cccn2n1 (stereo not given)
inactive: [1] | [2] | [3] | [4] | [5]

CN1CCN(C2=Nc3ccccc3Nc3ccc(Cl)cc32)CC1
inactive: [1] | [2] | [3] | [4] | [5]

C[C@@H]1CCCN1CCc1cc2cc(-c3ccc(C#N)cc3)ccc2o1
inactive: [1] | [2] | [3] | [4] | [5]

CC(/C=C/C(=O)NO)=C\[C@@H](C)C(=O)c1ccc(N(C)C)cc1
inactive: [1] | [2] | [3] | [4] | [5]

Cc1cc(F)ccc1[C@H]1C[C@@H](N2CCN3C(=O)CC[C@H]3C2)CCN1C(=O)N(C)[C@H](C)c1cc(C(F)(F)F)cc(C(F)(F)F)c1
inactive: [1] | [2] | [3] | [4] | [5]

CCOc1cn(-c2ccc(F)cc2C)nc1C(=O)Nc1ccc(Oc2ccnc3cc(OC)c(OC)cc23)c(F)c1
inactive: [1] | [2] | [3] | [4] | [5]

CO[C@H]1C[C@@H]2CC[C@@H](C)[C@@](O)(O2)C(=O)C(=O)N2CCCC[C@H]2C(=O)O[C@H]([C@@H](C)C[C@@H]2CC[C@@H](O)[C@H](OC)C2)CC(=O)[C@H](C)/C=C(\C)[C@@H](O)[C@@H](OC)C(=O)[C@H](C)C[C@H](C)/C=C/C=C/C=C/1C
inactive: [1] | [2] | [3] | [4] | [5]

Cc1[nH]c2ccc(F)cc2c1-c1nc2c3cccnc3c3ncccc3c2[nH]1
inactive: [1] | [2] | [3] | [4] | [5]

From PubChem BioAssay (NCATS)
